Assay results: PubChem BioAssay (Tox21)
Results filed as inconclusive are left out. Where a call stands in place of a potency, no number is given. Activity calls are given as the source filed them. Calls follow the shape of the dose curve; as a rule, active = well fitted cell-killing curve with a large enough effect in the repeat runs; inconclusive = weak or mixed curves, or effect the other way; inactive = no such curve, though single readings can be large or run the other way.

Assay: qHTS assay to identify small molecule antagonists of the sonic hedgehog signaling (Shh) pathway - cell viability counter screen (AID 1259367); also: nearly all actives have a fitted effect of over 55% in size
Conditions: NIH/3T3 Gli1-Luc viability, CellTiter-Fluor, 24 h; series mostly up to 92.4 µM
Text: National Center for Advancing Translational Sciences [NCATS]
NIH Chemical Genomics Center [NCGC]
U.S. Environmental Protection Agency [EPA]
National Institutes of Environmental Health Sciences [NIEHS]
National Toxicology Program [NTP]
U.S. Food and Drug Administration [FDA]
The sonic hedgehog (Shh) pathway is essential for normal embryonic development. Dysregulation of the Shh pathway can cause severe developmental defects in organs. Therefore chemicals that interfere with the pathway are potential developmental toxicants. A cell line designated 3T3Gli1-Luc (DMB/OARSA/CFSAN/FDA, Laurel, MD), a NIH/3T3 derived clone containing stably integrated Gli1-Luc reporter is used to detect chemical interference of the Shh pathway, by changes in the expression of the firefly Luc gene under the control of the Gli1 transcriptional response element. This cell line was used to screen Tox21 libraries for identifying and prioritizing the potential developmental toxicants that interfere Shh pathway. Conditioned medium-stimulated mode was used to screen for chemicals inhibiting Shh signaling. The cytotoxicity of the compounds was tested in parallel by measuring the cell viability using CellTiter-Fluor assay system (Promega, Madison, WI) in the same wells.
Tox21 Assay Protocol Summary:
3T3 Gli1-Luc cells were dispensed at 2,000 per well in 5uL of culture medium into white solid bottom 1536-well plates (Greiner Bio-One, Monroe, NC) using a Multidrop Combi (Thermo Scientific, Waltham, MA) dispenser. The assay plates were incubated at 37 C and 5% CO2 for 4hr, and then 23nL of compounds dissolved in DMSO and positive control were transferred using a Pintool station (Wako, San Diego, CA). The compound transfer was followed by the addition of 1ul conditioned medium or assay buffer using two separate tips of Flying Reagent Dispenser (FRD, Aurora Discovery, San Diego, CA). The assay plates were incubated at 37C and 5% CO2 for 24hr. For viability read, after 23hr of compound treatment, 1uL of CellTiter-Fluor reagent (Promega Corporation, Madison, WI) was added to each well of the assay plates using Flying Reagent Dispenser (FRD, Aurora Discovery, San Diego, CA) and incubated the assay plates at 37C for 1hr. The fluorescence signal was quantified using a ViewLux plate reader (Perkin Elmer, Shelton, CT).
Potency is read from the fitted curve at half-maximal effect.

Row | SMILES | Potency | viability change, negative = cytotoxic
1 | O=C(NCO)NCO | inactive | 
2 | Cc1coc2c1CCC(C)C2 (stereo not given) | inactive | 
3 | N#CCBr | inactive | 
4 | CCCCCCI | inactive | 
5 | CCOP(=O)(OCC)OP(=O)(OCC)OCC | inactive | 
6 | CC(C)CP(=S)(S)CC(C)C | inactive | 
7 | CCC(C)n1c(=O)[nH]c(C)c(Br)c1=O (stereo not given) | inactive | 
8 | COC(=O)C(c1ccccc1)C1CCCCN1 (stereo not given) | inactive | 
9 | O=C1c2ccccc2C(=O)c2ccccc21 |  | -0.095% [at 19 µM] (inactive)
10 | Fc1ccc(C2(Cn3cncn3)OC2c2ccccc2Cl)cc1 (stereo not given) | inactive | 
11 | O=C1OC(=O)C2C1C1(Cl)C(Cl)=C(Cl)C2(Cl)C1(Cl)Cl (stereo not given) | inactive | 
12 | C#CCN1C(=O)COc2cc(F)c(N3C(=O)C4=C(CCCC4)C3=O)cc21 | inactive | 
13 | Nc1cc(Cl)ccc1O | 29.6 µM (active) | 
14 | CC(C)(C)OC(=O)c1ncn2c1[C@@H]1CCCN1C(=O)c1c(Br)cccc1-2 | inactive | 
15 | CCCSP(=O)(OCC)Oc1ccc(Br)cc1Cl (stereo not given) | inactive | 
16 | CC(C)NCC(O)c1ccc(N)c(C#N)c1 (stereo not given) | inactive | 
17 | c1cc2c(c(N3CCNCC3)c1)OCCO2 | inactive | 
18 | CC(C)(C)C(=O)C(Oc1ccc(Cl)cc1)n1cncn1 (stereo not given) | inactive | 
19 | CCOP(=S)(OCC)SCSP(=S)(OCC)OCC | inactive | 
20 | CCOC(=O)N(C)C(=O)CSP(=S)(OCC)OCC | inactive | 

Row | SMILES | Potency | viability change, negative = cytotoxic
21 | [Cl][Sn]([Cl])([Cl])[Cl] | inactive | 
22 | CNC(=O)N(C)c1nc2ccccc2s1 | inactive | 
23 | O=C1CN2CCOC2(c2ccccc2Cl)c2cc(Cl)ccc2N1 (stereo not given) | inactive | 
24 | O=C(O)c1cccc(Cl)c1 | inactive | 
25 | COc1cccc2c1cc([N+](=O)[O-])c1c(C(=O)O)cc3c(c12)OCO3 | 12.2 µM (active) | 
26 | OC(c1ccc(F)cc1)(c1cncnc1)c1ccccc1Cl (stereo not given) | inactive | 
27 | CC(=O)[C@H]1CC[C@H]2[C@@H]3CC[C@H]4C[C@H](O)CC[C@]4(C)[C@H]3C(=O)C[C@]12C | inactive | 
28 | CC1CCCCC1NC(=O)Nc1ccccc1 (stereo not given) | inactive | 
29 | O=C(O)C(Br)CBr (stereo not given) | inactive | 
30 | NC1=NC(=O)C(c2ccccc2)O1 (stereo not given) | inactive | 
31 | Oc1c(Cl)cccc1Cl | inactive | 
32 | CC1(C)C(=O)NC(=O)NC1=O | inactive | 
33 | CCOC(=O)/C=C(C)/C=C/C[C@@H](C)CCCC(C)C | inactive | 
34 | BrCCCCCCBr | inactive | 
35 | CCCCN(CCCCO)N=O | inactive | 
36 | Nc1cnn(-c2ccccc2)c(=O)c1Cl | inactive | 
37 | Cc1ncsc1CCCl | inactive | 
38 | N#Cc1ccncc1 | inactive | 
39 | CC1CCC(=O)O1 (stereo not given) | inactive | 
40 | CC(Cl)(Cl)[N+](=O)[O-] | inactive | 
